Experimental findings from PubChem BioAssay (NCATS) are described below.

Inconclusive results are not listed. The source made the active and inactive calls. Calls follow the shape of the dose curve; as a rule, active = well fitted cell-killing curve with a large enough effect; inconclusive = small, poorly fitted or top-dose-only effect, or effect the other way; inactive = no such curve, though single readings can be large or run the other way. Residues, ends and D or L forms follow the SMILES beside them. *: point of attachment. Cbz = O=C(OCc1ccccc1)*
Potency is read from the fitted curve at half-maximal effect.

The nature of the assay: Quantitative High-Throughput drug screen in 47 multiple myeloma cell lines against the NCATS MIPE library collection: KMM1_JCRB cell viability assay (AID 1918960). Also: nearly all actives have a fitted effect of over 30% in size. The following applies: KMM1 myeloma viability, CellTiter-Glo ATP luminescence, 48 h; series mostly up to 45.8 µM. The text has this: PI: Beverly A. Mock Ph.D.
Laboratory of Cancer Biology and Genetics,
Center for Cancer Research, National Cancer Institute,
National Institute of Health, Bethesda, Maryland
Drug resistance and disease progression are common in multiple myeloma (MM) patients, underscoring the need for new therapeutic combinations. […] We hypothesized that effective combinations would reduce MYC expression and enhance p16 activity. […] These preclinical data identify potentially useful drug combinations for evaluation in drug-resistant MM and reveal potential mechanisms of combined drug sensitivity.
Described herein is the primary MIPE qHTS used to cherrypick compounds. Validated compounds were then further tested for potential synergistic activiy.
[1] Peat TJ, Gaikwad SM, Dubois W, Gyabaah-Kessie N, Zhang S, Gorjifard S, Phyo Z, Andres M, Hughitt VK, Simpson RM, Miller MA, Girvin AT, Taylor A, Williams D, D'Antonio N, Zhang Y, Rajagopalan A, Flietner E, Wilson K, Zhang X, Shinn P, Klumpp-Thomas C, McKnight C, Itkin Z, Chen L, Kazandijian D, Zhang J, Michalowski AM, Simmons JK, Keats J, Thomas CJ, Mock BA. Drug combinations identified by high-throughput screening promote cell cycle transition and upregulate Smad pathways in myeloma. Cancer Lett. 2023 Aug 1;568:216284. doi: 10.1016/j.canlet.2023.216284. Epub 2023 Jun 24. PMID: 37356470; PMCID: PMC10408729.
SEQUENCE No. (e.g., 1, 2, 3, etc.); […] (e.g., Cells, Incubation, Reagent, etc.); VALUE and DESCRIPTION.
1; Cells; 5 uL; white, solid bottom 1536-well Greiner assay plate.
2; Compounds; 23 nL; Kalypsis pin tool (Wako USA) equipped with a 1536-well pin head to transfer to the assay plates.
3; Incubation; 48 hours; 37C incubation.
4; Reagent;5uL; CellTiter Glo (Promega).
5; Detector; 425V; Luminescence; Viewlux PerkinElmer.
NOTES (numbers refer to Sequence numbers above)
1. The cell-based screening methods employed in this study were like those previously published. Briefly, the corresponding myeloma cell lines were screened in 1,536-well plates with 500 cells, 5-uL per well for inhibition of cell viability (assessed by measuring ATP levels with CellTiterGlo).
2. NCATS MIPE 4.0 library of approved and investigational drugs were added using the Kalypsis pin tool. Wells treated with DMSO only for 100% viability and media only cells for 0% viability were used as controls.
3. The assay plates were covered and incubated for 48 hours in a 37C, 5% CO2 incubator with controlled humidity.
4. After 48 hours, CellTilter-GloTM luminescent substrate mix (Promega) reagent was added to the assay plate and plates we incubated for 5 min at room temperature.
5. Signal was measured as median relative luminescence units on a ViewLux (PerkinElmer) multiplate reader.
[1] Heske CM, Davis MI, Baumgart JT, Wilson K, Gormally MV, Chen L, Zhang X, Ceribelli M, Duveau DY, Guha R, Ferrer M, Arnaldez FI, Ji J, Tran HL, Zhang Y, Mendoza A, Helman LJ, Thomas CJ. Matrix Screen Identifies Synergistic Combination of PARP Inhibitors and Nicotinamide Phosphoribosyltransferase (NAMPT) Inhibitors in Ewing Sarcoma. Clin Cancer Res. 2017 Dec 1;23(23):7301-7311. doi: 10.1158/1078-0432.CCR-17-1121. Epub 2017 Sep 12. PMID: 28899971; PMCID: PMC6636827.
On to `Cc1cncc2cccc(S(=O)(=O)N3CCCN(C(=O)CN)C[C@@H]3C)c12`, for which the Potency result was “inactive”. Then `COC1=C(OC)C(=O)C(CC=C(C)CCC=C(C)CCC=C(C)CCC=C(C)CCC=C(C)CCC=C(C)CCC=C(C)CCC=C(C)CCC=C(C)CCC=C(C)C)=C(C)C1=O`, with “inactive”; and `C[C@H](NCc1ccc(OCc2cccc(F)c2)cc1)C(N)=O`, with 6620 nM (active). Turning to `O=C(NNC(=O)c1ccc(CNS(=O)(=O)c2ccc(F)c(Cl)c2)cc1)c1ccccc1`, the Potency result is “inactive”. Then `CC(=O)ON=C1C(c2c(O)[nH]c3cc(Br)ccc23)=Nc2ccccc21`, with 5900 nM (active); and `CCOC(=O)[C@H](CCc1ccccc1)N[C@@H](C)C(=O)N1[C@@H](C(=O)O)C[C@H]2CCC[C@@H]21`, with 7430 nM (active). As for `COc1cc(OC)c(C=CS(=O)(=O)Cc2ccc(OC)c(NCC(=O)O)c2)c(OC)c1`, the Potency was 74.3 nM (active).

As for `C[C@]12C=CC(=O)N[C@@H]1CC[C@H]1[C@H]3CC[C@@H](C(=O)Nc4cc(C(F)(F)F)ccc4C(F)(F)F)[C@@]3(C)CC[C@@H]12`, the Potency entry is “inactive”. Then `CCOC(=O)C1=C(C)NC(=S)NC1c1cccc(O)c1` (stereo not given), with 469 nM (active); and `CN[C@H]1[C@@H](O)[C@@H]2O[C@@H]3O[C@H](C)CC(=O)[C@]3(O)O[C@@H]2[C@@H](NC)[C@H]1O`, with 372 nM (active); and `C[C@H](NC(=O)Cc1cc(F)cc(F)c1)C(=O)N[C@H](C(=O)OC(C)(C)C)c1ccccc1`, with “inactive”.

Consider `O=C(O)CCCCC(CCSCc1ccccc1)SCc1ccccc1` (stereo not given), for which the Potency is 13200 nM (active). Take `CC(=O)OC[C@@H]1O[C@@H](n2ccc(=O)[nH]c2=O)[C@H](OC(C)=O)[C@H]1OC(C)=O`: the Potency entry was “inactive”. Take `CC(C)n1cnc2c(NCCc3ccc(O)cc3)nc(-c3csc4ccccc34)nc21`: the Potency result is “inactive”. To `C[C@H]1[C@@H](OC(=O)CCC(=O)O)O[C@@H]2O[C@@]3(C)CC[C@@H]4[C@H](C)CC[C@@H]1[C@@]24OO3` belongs 332 nM (active); to `NC(=NCCCCCCN=C(N)N=C(N)Nc1ccc(Cl)cc1)N=C(N)Nc1ccc(Cl)cc1`, 18700 nM (active); to `Cc1coc2c1C(=O)C(=O)c1c-2ccc2c(C)cccc12`, “inactive”. Regarding `OC[C@@H](O)[C@@H](O)[C@H](O)[C@@H](O)CO`, the Potency result was “inactive”. Regarding `C=CC(=O)Nc1ccc2ncnc(Nc3ccc(OCc4cccc(F)c4)c(Cl)c3)c2c1`, the Potency is 148 nM (active). To `C=CCNC1=C2C[C@@H](C)C[C@H](OC)[C@@H](O)[C@@H](C)C=C(C)[C@H](OC(N)=O)[C@@H](OC)C=CC=C(C)C(=O)NC(=CC1=O)C2=O` belongs 148 nM (active); to `CC(C)C[C@@H](C=O)NC(=O)[C@H](CC(C)C)NC(=O)[C@H](CC(C)C)NC(=O)OCc1ccccc1` (Cbz-Leu-Leu-Leu-aldehyde), 83.3 nM (active); to `COc1cc2c(Nc3ccc(Cl)c(Cl)c3F)ncnc2cc1OCC1C[C@@H]2CN(C)C[C@H]2C1`, 18700 nM (active).

For the compound `CC1(C)[C@H](O[C@H]2O[C@H](C(=O)O)[C@@H](O)[C@H](O)[C@H]2O[C@@H]2O[C@H](C(=O)O)[C@@H](O)[C@H](O)[C@H]2O)CC[C@@]2(C)[C@H]1CC[C@]1(C)[C@H]2C(=O)C=C2[C@H]3C[C@@](C)(C(=O)O)CC[C@]3(C)CC[C@]21C`, the Potency result is “inactive”. As to `O=c1[nH]c(=O)n([C@H]2C[C@@H](O)[C@@H](CO)O2)cc1F`, the Potency is 1660 nM (active). With `COc1cc(OC)c(NC(=O)Nc2cc(C)on2)cc1Cl`, the Potency entry was “inactive”. To `COc1cc(OC)cc(-c2ccc3ncc4ccc(=O)n(-c5ccc(N6CCNCC6)c(C(F)(F)F)c5)c4c3c2)c1` belongs 2960 nM (active); to `Cn1cc(C[C@@H](N)C(=O)O)c2ccccc21`, “inactive”.

Turning to `CC(C)OC(=O)[C@H](C)N[P@](=O)(OC[C@H]1O[C@@H](n2ccc(=O)[nH]c2=O)[C@](C)(F)[C@H]1O)Oc1ccccc1`, the Potency result is “inactive”. Then `CCCNC(=O)[C@H]1O[C@H]1C(=O)N[C@H](C(=O)N1CCC[C@@H]1C(=O)OC)C(C)CC` (stereo not given in full), with 9350 nM (active); and `CCNC(=O)Nc1ccc(-c2nc3c(c(N4CCOC[C@H]4C)n2)CCN(C2COC2)C3)cc1`, with 332 nM (active). As for `C[C@H](NCc1ccc2c(c1)nc(NC(=O)c1ccc(-c3cn[nH]c3)s1)n2CCc1ccccc1)C(C)(C)C`, the Potency was 833 nM (active).

In the case of `COc1ccc(Nc2cc(-c3cnc(N)nc3)nc(N3CCOCC3)n2)cn1`, the Potency was 590 nM (active). Then `CN1[C@H]2CC(OC(=O)[C@@H](CO)c3ccccc3)C[C@H]1[C@H]1O[C@H]12` (stereo not given in full), with “inactive”; and `CC(C)(O)CC[C@@H](O)[C@](C)(O)[C@H]1CC[C@@]2(O)C3=CC(=O)[C@@H]4C[C@@H](O)[C@@H](O)C[C@]4(C)[C@@H]3CC[C@]12C`, with “inactive”; and `Oc1cc(-c2nc(-c3ccccc3)[nH]c2-c2ccncc2)ccc1Cl`, with 1870 nM (active). In the case of `CN(CC(=O)N(Cc1ccc(C2CCCCC2)cc1)c1ccc(C(=O)O)c(O)c1)S(=O)(=O)c1c(F)c(F)c(F)c(F)c1F`, the Potency was 10500 nM (active). Turning to `CCN(CC)CCNC(=O)c1c(C)[nH]c(C=C2C(=O)Nc3ccc(F)cc32)c1C`, the Potency is 3820 nM (active). As for `C=CC(=O)Nc1cc(NC(=O)c2ccc(C)c(NC(=O)c3ccno3)c2)cc(C(F)(F)F)c1`, the Potency was 5900 nM (active). With `O=c1[nH]c(=O)n([C@H]2C[C@@H](O)[C@@H](CO)O2)cc1C=CBr`, the Potency result was “inactive”. To `CC[C@H]1OC(=O)[C@H](C)[C@@H](O[C@H]2C[C@@](C)(OC)[C@@H](O)[C@H](C)O2)[C@H](C)[C@@H](O[C@@H]2O[C@H](C)C[C@H](N(C)C)[C@@H]2O)[C@](C)(OC)C[C@@H](C)C(=O)[C@H](C)[C@@H](O)[C@]1(C)O` belongs “inactive”.
